High-throughput results as filed in PubChem BioAssay.
In the library only some 2.2% were active in any assay of this set; here they are far more common.
EWS-Fli block: inhibitors of EWS/Fli oncoprotein transcriptional activity; inhibition, % at 12.6 µM; AID 651661; 350,000 compounds, 0.67% hits; A673 NR0B1-luciferase reporter, viability-normalised;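 active = mean inhibition of at least 50% after viability correction, with every replicate also passing that limit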;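 also: firefly luciferase signal divided by Alamar Blue viability fluorescence both relative to DMSO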
Shn3 3UTR inh: Schnurri-3 reporter inhibition in Clone20 osteoblasts; Clone20 osteoblast Shn3 3'UTR firefly luciferase, 24 h; inhibition, % at 12.5 µM; AID 588674; 360,000 compounds, 0.52% hits;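 active = mean inhibition of at least 75% with every replicate also reaching 75%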
LGR2 inh: Drosophila LGR2 receptor signaling inhibition | HEK293 LGR2, CRE-luciferase, bursicon-stimulated, 4 h | inhibition, % at 9.99 µM | 380,000 compounds, 0.35% hits | AID 720647;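 active = drop in luminescence signal, shown as inhibition above about 50% in the replicate tests, limit read from the data, passing the limit was not always enough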;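 also: agonist challenge used bursicon conditioned medium at about half maximal strength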
TRPM1 prom inh: reduces MITF-dependent TRPM1 promoter luciferase signal. inhibition, % at 12.5 µM. 330,000 compounds, 0.83% hits. SK-MEL-5 TRPM1 promoter luciferase, 24 h;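 active = mean inhibition across replicates of 60% or more, whatever share of single replicates reaches that level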
PAX8 reporter: inhibitors of PAX8 transcriptional activity in RMG-I cells; RMG-I TPO-luciferase reporter, SteadyGlo, 24 h; 360,000 compounds, 1.2% hits; inhibition, % at 12.6 µM;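 active = mean replicate inhibition at least 60% with every replicate also reaching 60%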;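 also: luciferase light reporting Pax8 driven TPO promoter activity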
EBV LMP1 NFkB: inhibitors of Epstein-Barr LMP1-induced NF-kappaB reporter. LMP1-induced NF-kappaB luciferase reporter cells, luminescence. inhibition, % at 12.5 µM. 350,000 compounds, 0.69% hits. AID 504558; in the data active = inhibition above about 41%
Of the large screens only hits and unclear results are named; the others gave an inactive call; ! = not confirmed by another sample.

CCOc1ccccc1NC(=O)CCC(=O)Nc1ccccc1OCC	none (no result: EWS-Fli block, LGR2 inh)
CN(C)C(=O)C[C@H]1C[C@@H]2c3cc(NC(=O)C4CCC4)ccc3O[C@@H]2[C@@H](CO)O1	none (no result: Shn3 3UTR inh, TRPM1 prom inh, EBV LMP1 NFkB)
COc1cc2nc(N3CCN(C(=O)[C@H]4COc5ccccc5O4)CC3)nc(N)c2cc1OC	none
C[C@H](CO)N1C[C@H](C)[C@@H](CN(C)S(=O)(=O)c2ccc(Cl)cc2)Oc2ccc(NC(=O)c3ccncc3)cc2C1=O	none (no result: Shn3 3UTR inh, TRPM1 prom inh, EBV LMP1 NFkB)
COc1ccccc1NC(=O)N[C@@H]1C=C[C@H](CC(=O)N2CCC(Cc3ccccc3)CC2)O[C@H]1CO	none (no result: Shn3 3UTR inh, TRPM1 prom inh, EBV LMP1 NFkB)
O=C1N[C@@H](Cc2c[nH]c3ccccc23)COC(=O)[C@@H](Cc2ccc(F)cc2)CC/C=C/C[C@@H]1CC(=O)N(CCO)Cc1ccccc1	PAX8 reporter 75
CN1CCN(c2cc(-c3cc(O)c4ncccc4c3)ccn2)CC1	none
N#CC1=C(N)Oc2cc3c(cc2C1c1ccc(Cl)cc1)OCO3 (stereo unspecified)	none (no result: PAX8 reporter)
Cc1nn(-c2ccc3ccccc3c2)c(=O)c2ccccc12	none
c1ccc2c(c1)CCN(c1nc3cc4c(cc3s1)OCCO4)C2	PAX8 reporter 82 (no result: EWS-Fli block, LGR2 inh)
CCN(CC)CCNC(=O)c1c(O)c2cc(OC)c(OC)cc2[nH]c1=O	EBV LMP1 NFkB 55.3 (no result: EWS-Fli block, LGR2 inh, PAX8 reporter)
CC(=NNC(=S)Nc1ccccc1)c1ccccn1	EBV LMP1 NFkB 72 (no result: TRPM1 prom inh)
O=S(=O)(NC[C@H]1CC[C@@H]2[C@@H](CN2Cc2cccc(-c3ccccn3)c2)O1)c1ccccc1	none (no result: Shn3 3UTR inh, LGR2 inh, TRPM1 prom inh, EBV LMP1 NFkB)
O=C(Nc1ccc(F)cc1)N1C[C@@H]2N[C@H](C1)C2c1ccc(/C=C/c2ccccc2)cc1 (stereo partly specified)	PAX8 reporter 105! (no result: Shn3 3UTR inh, TRPM1 prom inh, EBV LMP1 NFkB)
CO[C@H](CN(C)Cc1cc(F)ccc1F)[C@H](C)CN([C@@H](C)CO)S(=O)(=O)c1ccc(F)cc1	none (no result: Shn3 3UTR inh, TRPM1 prom inh, EBV LMP1 NFkB)
COc1ccc(S(=O)(=O)Nc2ccc3c(c2)C(=O)N([C@H](C)CO)C[C@@H](C)[C@H](CN(C)C(=O)Nc2ccc(C(F)(F)F)cc2)OCCCC[C@H](C)O3)cc1	PAX8 reporter 77 (no result: Shn3 3UTR inh, TRPM1 prom inh, EBV LMP1 NFkB)
CC(CCc1ccccc1)NC(=O)COC(=O)c1ccc([N+](=O)[O-])cc1 (stereo unspecified)	none
CC(C)c1ccc(NC(=S)NCc2ccc3c(c2)OCO3)cc1	none
CO[C@@H]1CN(C)C(=O)c2ccc(NC(=O)Nc3c(C)noc3C)cc2OC[C@H](C)NC[C@@H]1C	none (no result: Shn3 3UTR inh, TRPM1 prom inh, EBV LMP1 NFkB)
COc1cccc(C#Cc2ccc([C@H]3[C@H]4CN(C(=O)c5ccccc5)CC(=O)N4[C@H]3CO)cc2)c1	none (no result: Shn3 3UTR inh, TRPM1 prom inh, EBV LMP1 NFkB)
C[C@H]1CCCCO[C@H](CN(C)Cc2ccc(C(F)(F)F)cc2)[C@@H](C)CN([C@@H](C)CO)C(=O)c2cc(NS(=O)(=O)c3cccs3)ccc2O1	PAX8 reporter 81.0 (no result: Shn3 3UTR inh, TRPM1 prom inh, EBV LMP1 NFkB)
CCOc1cc(NC(=O)CCl)c(OCC)cc1NC(=O)CCl	TRPM1 prom inh 75.7, PAX8 reporter 75.9
COc1ccc2c3c(n(C)c2c1)[C@H](CO)N(Cc1ccncc1)CC31CN(C(=O)Cc2ccncc2)C1	none (no result: Shn3 3UTR inh, TRPM1 prom inh, EBV LMP1 NFkB)
O=C1NCCOC(=O)[C@@H](Cc2ccc(F)cc2)CC/C=C/C[C@@H]1CC(=O)N(CCO)Cc1ccccc1	Shn3 3UTR inh 91
C[C@H](CO)N1C[C@H](C)[C@@H](CN(C)C(=O)Nc2ccc(C(F)(F)F)cc2)OCCCC[C@H](C)Oc2ccc(NS(=O)(=O)c3cccs3)cc2C1=O	PAX8 reporter 65.0 (no result: Shn3 3UTR inh, TRPM1 prom inh, EBV LMP1 NFkB)
CC(C)Cn1c([N+](=O)[O-])nc2c1c(=O)[nH]c(=O)n2C	PAX8 reporter 78 (no result: Shn3 3UTR inh)
O=C(N/N=C/c1c(O)ccc2ccccc12)c1cccc(C(F)(F)F)c1	TRPM1 prom inh 71, PAX8 reporter 70 (no result: EWS-Fli block)
CCCC(=O)Nc1ccc2c(c1)C(=O)N(C)C[C@H](OC)[C@@H](C)CN(C)[C@H](C)CO2	none (no result: Shn3 3UTR inh, TRPM1 prom inh, PAX8 reporter, EBV LMP1 NFkB)
